Screens as filed in PubChem BioAssay.
This is a sample that favours compounds with a hit; in the whole collection about 1.2% have one here.
C2C12 statin – protects C2C12 myotubes from simvastatin toxicity | ATP luminescence, 48 h; scaled: DMSO 0, geranylgeraniol control 100 | rescue of ATP level, % at 7.49 µM | actives 0.78% (n = 330,000);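 active means mean ATP rescue above about 67%, or every replicate alone reaching that limit, limit read from the data, passing the limit was not always enough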;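 further: myotubes were challenged with 10 µM simvastatin during compound exposure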
miR122 inh – blocks miR-122 activity in Huh7 sensor cells; activation (reporter increase), % at 12.5 µM; actives 0.3% (n = 340,000); AID 602342; Huh7 miR-122 Renilla luciferase sensor, 48 h; neutral wells = 0, positive control = 100;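 active means mean replicate activation score at least 90 and every replicate individually at or above 90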;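 further: higher luciferase means less miR-122 activity so hits act as miR-122 inhibitors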
PglD DTNB – inhibitors of Campylobacter jejuni PglD acetyltransferase | actives 0.098% (n = 360,000) | inhibition, % at 12.5 µM | purified PglD enzyme, DTNB colorimetric CoA detection; in the data active means inhibition above about 16%, passing the limit was not always enough
NSD2 inh – inhibitors of human histone methyltransferase NSD2 | O96028 | NSD2 peptide methylation, AlphaScreen, 120 min | inhibition, % at 12.5 µM | actives 0.54% (n = 310,000) | AID 743445; in the data active means inhibition above about 50%
Target sequence (O96028 whole entry, looked up): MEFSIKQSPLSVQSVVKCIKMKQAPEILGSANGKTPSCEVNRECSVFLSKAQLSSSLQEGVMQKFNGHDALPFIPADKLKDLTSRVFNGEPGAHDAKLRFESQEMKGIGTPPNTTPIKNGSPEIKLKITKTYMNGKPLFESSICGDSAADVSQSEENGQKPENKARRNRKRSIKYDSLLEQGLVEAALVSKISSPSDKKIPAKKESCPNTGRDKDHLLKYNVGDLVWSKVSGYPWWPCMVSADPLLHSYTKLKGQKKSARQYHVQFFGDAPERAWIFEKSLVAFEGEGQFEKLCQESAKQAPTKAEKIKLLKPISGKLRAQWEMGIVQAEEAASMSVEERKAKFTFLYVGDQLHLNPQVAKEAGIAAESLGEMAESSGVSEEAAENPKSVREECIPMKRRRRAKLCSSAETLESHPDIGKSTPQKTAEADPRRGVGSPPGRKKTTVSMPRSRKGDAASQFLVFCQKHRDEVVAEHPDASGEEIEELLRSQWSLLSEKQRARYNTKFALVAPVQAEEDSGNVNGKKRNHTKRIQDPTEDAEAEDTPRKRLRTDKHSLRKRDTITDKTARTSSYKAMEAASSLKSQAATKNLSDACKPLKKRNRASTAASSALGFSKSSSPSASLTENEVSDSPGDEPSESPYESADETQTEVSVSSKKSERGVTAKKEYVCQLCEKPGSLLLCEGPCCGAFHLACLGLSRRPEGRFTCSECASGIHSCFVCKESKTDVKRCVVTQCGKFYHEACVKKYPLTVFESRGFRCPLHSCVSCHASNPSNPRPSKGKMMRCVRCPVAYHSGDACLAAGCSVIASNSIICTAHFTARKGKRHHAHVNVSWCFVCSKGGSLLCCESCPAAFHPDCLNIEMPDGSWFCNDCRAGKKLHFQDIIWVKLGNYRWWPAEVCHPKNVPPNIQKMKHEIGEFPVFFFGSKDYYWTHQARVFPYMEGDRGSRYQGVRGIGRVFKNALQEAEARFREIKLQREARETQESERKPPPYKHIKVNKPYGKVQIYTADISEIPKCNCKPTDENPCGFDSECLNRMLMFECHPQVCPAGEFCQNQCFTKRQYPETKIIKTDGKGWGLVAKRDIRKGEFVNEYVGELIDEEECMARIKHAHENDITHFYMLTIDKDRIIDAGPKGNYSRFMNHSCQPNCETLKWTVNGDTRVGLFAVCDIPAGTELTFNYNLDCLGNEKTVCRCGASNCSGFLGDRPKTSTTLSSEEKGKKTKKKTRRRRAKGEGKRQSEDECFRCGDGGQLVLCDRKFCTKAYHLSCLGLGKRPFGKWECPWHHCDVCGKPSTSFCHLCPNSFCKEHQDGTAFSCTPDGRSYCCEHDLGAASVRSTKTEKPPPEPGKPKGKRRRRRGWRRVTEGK
* marks the source's active call; other numbers are inactive results; x = no result shown; [ ] = another dose, or the depositor's remark.

SMILES | C2C12 statin | miR122 inh | PglD DTNB | NSD2 inh
COC(=O)c1[nH]c2ccc(C)cc2c1NC(=O)CN1CCN(C(=O)c2ccccc2)CC1 | 96.3* | -6.5 | 2.0 | -1.2
COc1ccc(Br)cc1C1SCCN1S(C)(=O)=O (configuration not stated) | 118.2* | 0.8 | -1.5 | -0.6
CCCCNC(=O)C(COCc1ccccc1)OC(=O)c1ccccc1 (configuration not stated) | x | x | -0.9 | x
COC(=O)c1ccc(NC(=O)C2C3C=CC(C3)C2C(=O)O)cc1 (configuration not stated) | 1.0 | 1.6 | 3.7 | 29.2
C[C@@H]1CN([C@H](C)CO)C(=O)c2cc(C#Cc3ccccc3F)cnc2O[C@H]1CN(C)S(C)(=O)=O | -10.8 | -0.6[16.7 µM] | 1.5 | x
Cc1csc2ncc(C(=O)Nc3cccc(C(F)(F)F)c3)c(=O)n12 | 106.8* | -1.7 | 0.6 | x
O=C1/C(=C/c2ccccc2[N+](=O)[O-])COc2ccccc21 | 168.6* | 11.1 | -0.9 | -2.8
Cc1cc(C)cc(NS(=O)(=O)c2ccc(NC(=S)NC(=O)c3cccs3)cc2)c1 | x | 132.7* | 2.3 | -1.0
C[C@@H]1CN([C@@H](C)CO)C(=O)Cc2cc(NC(=O)Nc3ccc4c(c3)OCO4)ccc2O[C@@H]1CN(C)Cc1ccccc1 | -17.4 | -7.0[16.7 µM] | -4.5 | x
COCC(=O)Nc1ccc2c(c1)C(=O)N(C)[C@@H]1CC[C@H](CC(=O)OC)O[C@@H]1CO2 | 1.4 | 12.5[16.7 µM] | 0.8 | x
CCCC12CN(C(=O)c3ccco3)CC(CCC)(CN(C(=O)c3ccco3)C1)C2=O | 76.8* | -6.1 | 3.0 | 0.5
C[C@H](CO)N1C[C@H](C)[C@@H](CN(C)S(=O)(=O)c2ccc(F)cc2)Oc2ccc(NC(=O)c3ccncc3)cc2CC1=O | -30.5 | -2.9[16.7 µM] | -4.3 | x
COc1ccc(NC(=O)Nc2cccc3c2O[C@H](CN(C)S(=O)(=O)c2cn(C)cn2)[C@H](C)CN([C@H](C)CO)C3=O)cc1 | x | -2.2[16.7 µM] | 3.2 | x
COCC(C)NS(=O)(=O)c1ccc(C)cc1 (configuration not stated) | 141.5* | 0.8 | -3.6 | -33.2
COCCCN1C(=O)c2ccc(C(=O)O)cc2C1=O | 100.0* | 5.2 | 0.2 | 0.2
CNC[C@H]1Oc2cc(C#CC3CCCC3)ccc2S(=O)(=O)N([C@H](C)CO)C[C@H]1C | -21.0 | -31.5[16.7 µM] | 0.8 | x
CNc1ccc(/C=C2\COc3ccccc3C2=O)cc1[N+](=O)[O-] | 2.8 | -10.4 | -9.9 | -0.5
CCC(=O)N1[C@H](CN(CC)C(=O)c2cccc(F)c2)[C@H](c2ccccc2)[C@@H]1CO | 4.7 | 125.0*[16.7 µM] | 6.6 | x
C[C@@H]1CN([C@@H](C)CO)S(=O)(=O)c2ccc(/C=C/c3ccccc3)cc2O[C@H]1CN(C)C(=O)c1ccncc1 | 16.4 | -3.0[16.7 µM] | -0.4 | x
Cn1c(CNC(=O)c2ccccc2F)nnc1SCC(=O)N1CCN(c2ccccc2)CC1 | x | 3.8 | x | -2.1
COc1ccc(S(=O)(=O)N2CCOCC2)cc1NC(=O)CSc1ncccn1 | 109.5* | -6.1 | 2.7 | -0.6
CO[C@H]1CN(C)C(=O)c2cc(NC(=O)Cc3ccccc3)ccc2OC[C@H](C)NC[C@@H]1C | 2.7 | x | -0.6 | x
Cc1ccc(NS(=O)(=O)c2ccc(-c3ccc(=O)[nH]n3)o2)cc1N(C)C | -5.7 | -0.2 | -5.8 | 2.1
Cc1ccc(S(=O)(=O)NCC(=O)OCC(=O)c2ccc(Br)s2)cc1 | 5.2 | -2.4 | -1.2 | -0.3
CCCN(CC1CC1)C(=S)Nc1ccc(C(C)=O)cc1 | -2.7 | 3.7 | 3.1 | 0.4
SMILES | C2C12 statin | miR122 inh | PglD DTNB | NSD2 inh
CS(=O)(=O)N(CC(=O)NCc1ccccc1)C1CCCCC1 | 119.7* | -9.0 | 0.3 | -2.0
CC(=O)N1CCSc2ccc(S(=O)(=O)NCCc3ccc(Cl)cc3)cc21 | -23.3 | 93.9* | 9.4 | 3.2
O=S(=O)(NCCC1=CCCCC1)c1ccccc1Br | -1.2 | 139.9* | -4.5 | -3.5
Cc1cccc2c1CC(C)(C)N/C2=C\C(N)=O | -9.7 | 1.2 | 4.1 | -1.5
COc1ccccc1CNS(=O)(=O)c1cc(-c2cc(C)no2)ccc1C(C)C | 2.9 | 106.9* | 0.1 | -0.3
CCc1ccc2[nH]c(=O)c(CN(Cc3ccccc3OC)Cc3nnnn3Cc3ccco3)cc2c1 | 99.6* | 7.1 | -6.8 | -1.8
CCCCCCNS(=O)(=O)c1ccc(OC)c(OC)c1 | -6.8 | 203.2* | 0.2 | 11.4
CCC(=O)N(C)C[C@H]1Oc2ncc(C#CCc3ccccc3)cc2C(=O)N([C@@H](C)CO)C[C@@H]1C | -27.9 | -4.8[16.7 µM] | 3.6 | x
CSCc1c(C(=O)NC2CCCc3ccccc32)oc2ccccc12 (configuration not stated) | 102.4* | -3.7 | -2.3 | 3.5
CN(C)C(=O)c1cccc(-c2ccc([C@H]3[C@@H](CO)N4CCCCN(CCC(F)(F)F)C[C@H]34)cc2)c1 | x | -0.4[16.7 µM] | -1.8 | x
Cc1ccc(S(=O)(=O)NCCC(C)C)cc1[N+](=O)[O-] | -9.0 | 232.1* | x | 2.3
CCCN1C[C@@H](C)[C@@H](OC)CN(C)C(=O)c2ccc(NC(=O)c3ccccc3)cc2OC[C@@H]1C | -12.6 | 12.4[16.7 µM] | 0.4 | x
COC1=C(Nc2ccccc2OC)C(=O)c2ccccc2C1=O | x | -5.6 | 4.4 | 74.2*
CCN1CCCC1Cn1cnc2c([nH]c3ccc(Cl)cc32)c1=O (configuration not stated) | 98.7* | -2.4 | -1.3 | 16.5
CO[C@H]1CN(C)C(=O)c2cc(NC(=O)C3CC3)ccc2OC[C@@H](C)N(Cc2cncnc2)C[C@H]1C | -0.6 | x | -3.7 | x
C[C@H](CO)N1C[C@H](C)[C@H](CN(C)S(C)(=O)=O)Oc2c(NC(=O)C3CC3)cccc2C1=O | -7.2 | 10.9[16.7 µM] | -0.4 | x
CC(=O)N(C(C)=O)N1C(=O)c2cccc3c(N4CCOCC4)ccc(c23)C1=O | x | x | x | -0.8
COc1ccc2c(c1OC)C(=O)N(c1ccccn1)C2 | 100.7* | 7.0 | -0.9 | -1.9
COc1ccc(NS(=O)(=O)c2cccc(C(=O)NNC(=O)c3cc(C)oc3C)c2)cc1 | x | x | x | 4.0
O=C1c2cccnc2-c2ncccc21 | x | 3.0 | -2.2 | -3.8
Cc1ccc(NC(=O)CN2C(=O)NC(Cc3c[nH]c4ccccc34)C2=O)c(Br)c1 (configuration not stated) | x | x | x | 4.9
COc1cccc(-c2cn(CC[C@@H]3CC[C@H](NC(=O)CC4CC4)[C@@H](CO)O3)nn2)c1 | 7.5 | x | -35.1 | x
CCOCCOC(=O)c1[nH]c2c(c1C)C(=O)CC(c1ccccc1)C2 (configuration not stated) | -160.0 | 86.3 | -0.9 | -3.4
Cc1cc(C)c2c(CN3CCN(Cc4ccc5c(c4)OCO5)CC3)cc(=O)oc2c1 | 150.3* | 0.6 | 1.7 | 1.6
COc1ccc(C(=O)/C(=C/c2cccs2)c2nc3ccccc3o2)cc1 | 94.4* | -2.4 | -4.9 | 7.7
COc1ccc2sc(-c3ccccc3OC)c(-c3ccc(O)cc3)c2c1 | 131.5* | 2.0 | -6.6 | x
COc1ccc(S(=O)(=O)N(C)C[C@@H]2Oc3ccc(NC(=O)Cn4cnnn4)cc3C(=O)N([C@H](C)CO)C[C@H]2C)cc1 | x | -1.3[16.7 µM] | -7.9 | x
O=C(COc1ccccc1)Nc1nn[nH]n1 | 112.2* | 8.1 | 11.6 | x
